Laboratory results from PubChem BioAssay (NCI).
The panel holds about 83,000 compounds, 20% with a hit somewhere; the sample as a whole holds those more often.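 Single-dose data. Exposure time 48 hours. Values below 10 considered active.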 Activity calls are given as the source filed them.

Key:
Assay in all cases: NCI-60 one-dose screen, 48 h (100 = growth as untreated, 0 = no growth, -100 = all killed)
Details in all cases: 10 µM unless noted
[1] = test system: NCI-H23 lung
[2] = test system: NCI-H226 lung
[3] = test system: NCI-H322M lung
[4] = test system: HOP-62 NSCLC
[5] = test system: NCI-H460 lung
[6] = test system: NCI-H522 lung
[7] = test system: A549/ATCC NSCLC
[8] = test system: 786-0 renal
[9] = test system: DU-145 prostate
[10] = test system: K-562 leukemia
[11] = test system: MDA-MB-231 breast
[12] = test system: RXF 393 renal
[13] = test system: SF-268 CNS
[14] = test system: SF-295 CNS
[15] = test system: SF-539 CNS
[16] = test system: UACC-257 melanoma
[17] = test system: M14 melanoma
[18] = test system: COLO 205 colon
[19] = test system: MALME-3M melanoma
[20] = test system: HOP-92 NSCLC

Measured: growth

O=C(O)c1cccc2c1Cc1cc([N+](=O)[O-])ccc1-2
inactive: [1] 103% | [2] 100% | [3] 109% | [4] 105% | [5] 110% | [6] 103% | [7] 107% | [8] 108% | [9] 109% | [10] 108% | [11] 102% | [12] 118% | [13] 104% | [14] 115% | [15] 93% | [16] 109% | [17] 110%

O=C1CNCCN1
inactive: [1] 96.4% | [2] 97.1% | [3] 106% | [4] 114% | [5] 105% | [6] 90.9% | [7] 93.4% | [8] 100% | [18] 122% | [9] 107% | [10] 101% | [19] 104% | [11] 97.9% | [12] 98.5% | [13] 107% | [14] 97.4% | [15] 95.8% | [17] 105%

CC(=O)O[C@@H]1CCN2C(=O)N(C)c3ccccc3[C@@H]2C1
inactive: [1] 98.7% | [2] 109% | [3] 108% | [4] 104% | [5] 104% | [6] 96.4% | [7] 95% | [8] 101% | [18] 114% | [9] 121% | [10] 93.5% | [19] 94.7% | [11] 111% | [12] 115% | [13] 113% | [14] 88.9% | [15] 97.7% | [17] 101%

O=S(=O)(NCCNc1cc(-c2cn(-c3ccccc3)nc2-c2cccc(O)c2)ccn1)c1ccc(F)cc1
active: [6] 4.98% | [8] -9.01% | [18] -49.3% | [10] 1.3% | [11] -9.05%
inactive: [1] 33.6% | [2] 45.1% | [3] 58.7% | [4] 48% | [5] 22.9% | [7] 26.9% | [9] 55.3% | [19] 14.5% | [12] 35% | [13] 40.4% | [14] 10.4% | [15] 44.4% | [17] 14.2%

COc1cc(/C=N/NC(=S)NNC(=S)NC2CCCCC2)cc(OC)c1OC
inactive: [1] 97.4% | [2] 91.2% | [3] 93.7% | [4] 94.8% | [5] 97.1% | [6] 89.3% | [7] 100% | [8] 102% | [18] 102% | [9] 92.5% | [10] 88.6% | [19] 95.2% | [11] 77.2% | [12] 95.6% | [13] 102% | [14] 98.7% | [15] 94.8% | [16] 107% | [17] 95.2%

COc1ccc(C2CC(=O)c3c(nc4ccc(Cl)cc4c3N)C2)cc1 (stereo not given)
inactive: [1] 102% | [2] 104% | [3] 104% | [4] 109% | [5] 104% | [6] 100% | [7] 106% | [8] 97% | [18] 114% | [9] 101% | [10] 93.4% | [19] 106% | [11] 114% | [12] 99.3% | [13] 108% | [14] 95.4% | [15] 107% | [16] 113% | [17] 103%

COc1ccc(-c2nc3ccccn3c2-c2nc3ccc(Cl)cc3[nH]2)cc1
inactive: [1] 98.3% | [2] 90.1% | [3] 103% | [4] 114% | [5] 98.8% | [6] 73.9% | [7] 92.5% | [8] 97.6% | [9] 107% | [10] 54.6% | [19] 109% | [11] 95.2% | [12] 95.8% | [13] 112% | [15] 98.9% | [16] 94.2% | [17] 103%

Cc1nn2c(-c3nc4cc(Cl)c(Cl)cc4[nH]3)c(-c3ccc(F)cc3)nc2s1
inactive: [1] 55.8% | [6] 65.2% | [18] 17.7% | [9] 52.8% | [10] 68% | [13] 28% | [17] 30.1%
active: [3] -20% | [4] -36.8% | [5] -13.4% | [20] -7.53% | [7] 5.51% | [8] -79.5% | [11] -12.9% | [12] -5.06% | [15] 6.21% | [16] -21%

Clc1ccc2c(NCCNc3nc(-c4ccccc4)cc(-c4ccccc4)n3)ccnc2c1
active: [1] -47.3% | [3] -10.5% | [4] -73.6% | [5] -73% | [20] -66.8% | [6] -69.9% | [7] -75.2% | [8] -90.8% | [18] -72.2% | [9] -34.1% | [10] -46.6% | [19] -89.3% | [11] -80.9% | [12] -88.2% | [13] -59.7% | [14] -75.8% | [15] -81.1% | [17] -75.4%
inactive: [16] 77.8%

CN(C)c1cccc2[nH]c(-c3[nH]ncc3Nc3ccnc(N)n3)nc12
active: [1] -45.1% | [3] -13.6% | [4] -19.6% | [5] -32.7% | [20] -11.3% | [6] -24.6% | [7] -7.09% | [8] -58% | [18] -64% | [9] -5.08% | [10] 3.38% | [19] -79% | [11] -18.8% | [12] -86.3% | [13] -25.3% | [14] -41.5% | [15] -83.8% | [16] -65.8% | [17] -79.9%

Cc1ccc2c(c1)c1nc3cc(C)c(C)cc3nc1n2CCN(C)C
active: [5] 9.12% | [18] -5.24% | [10] 8.09% | [19] -8.13% | [14] 5.24%
inactive: [1] 13.5% | [3] 16.3% | [4] 23.8% | [20] 32.1% | [6] 31.2% | [7] 12.2% | [8] 26.5% | [9] 20.5% | [11] 19.3% | [12] 16.2% | [13] 30.3% | [15] 11.4% | [16] 13.1% | [17] 13.3%

CC(=O)O[C@H]1CC[C@]2(C)[C@H]3CC=C4[C@@H]5[C@H](C)[C@@H](C)CC[C@]5(C(=O)NCCNCCNCCN)CC[C@@]4(C)[C@]3(C)CC[C@H]2C1(C)C
inactive: [1] 94.6% | [3] 87.6% | [4] 86.2% | [5] 76.8% | [20] 55% | [6] 87.2% | [7] 73.8% | [8] 84.5% | [18] 72.5% | [9] 89.8% | [10] 12% | [19] 59.3% | [11] 78% | [12] 82.7% | [13] 84.1% | [14] 101% | [15] 84.4% | [16] 98% | [17] 88.1%

N#Cc1cnc2cc(OC[C@@H](O)CO)c(NC(=O)CC3CSSC3)cc2c1Nc1ccc(OCc2cccc(F)c2)c(Cl)c1
active: [1] -72.4% | [3] -84.2% | [4] -57.1% | [5] -66.9% | [20] 9.97% | [6] -72.6% | [7] -61.8% | [8] -31.4% | [18] -70.5% | [9] -85.1% | [10] -37.4% | [19] -67.6% | [11] -60.5% | [12] -72.9% | [13] -57% | [14] -80.5% | [15] -79.7% | [17] -78.7%

CN(C)c1ccc(N)c2ccccc12
inactive: [3] 58.7% | [4] 74.1% | [5] 52.5% | [20] 105% | [6] 80.1% | [7] 49.5% | [8] 87.1% | [18] 19.6% | [10] 48.4% | [12] 111% | [13] 77% | [14] 43.4% | [15] 38.4%
active: [1] -79.6% | [9] -96.4% | [19] -85.5% | [16] -2.3% | [17] -94.9%

COc1cc2ncnc(Nc3ccc(Oc4ccnc(C)c4)c(C)c3)c2cc1NC(=O)CC1CCSS1 (stereo not given)
inactive: [20] 62.6% | [8] 52.5%
active: [1] -49.5% | [3] -49.6% | [4] -50.7% | [5] -53.1% | [6] -57.6% | [7] -63.8% | [18] -81.1% | [9] -7.01% | [10] -50.9% | [19] -27.5% | [11] -27.8% | [12] 8.74% | [13] -53.2% | [14] -65.3% | [15] 1.45% | [17] -65.1%

O=C(N/N=C\c1ccccc1O)C1CC1
inactive: [1] 116% | [3] 88.8% | [4] 105% | [5] 115% | [20] 90.8% | [6] 98.1% | [7] 102% | [8] 105% | [18] 109% | [9] 108% | [10] 113% | [11] 103% | [12] 112% | [13] 98.7% | [14] 110% | [15] 110% | [16] 94.7% | [17] 109%

C[C@@H]1CCCCCCCCC[C@H](O)C(=O)C[C@@H](SC[C@@H](O)C(=O)O)C(=O)O1
inactive: [1] 96.5% | [3] 116% | [4] 97.5% | [5] 108% | [20] 90.8% | [6] 66.4% | [7] 85.8% | [8] 85.7% | [18] 117% | [9] 95.2% | [10] 15.5% | [19] 94.7% | [11] 96% | [12] 112% | [13] 98% | [14] 104% | [15] 97.8% | [16] 83.4% | [17] 87%
